# Source: PubChem
# Only some compounds are listed: those with a hit (about 6.7% of all), similar ones and a draw of the others.
# C diff HTS = C. difficile growth inhibition | Clostridium difficile clinical isolate growth, OD600, 24 h; hits give low values | growth activity, negative = inhibition, % at 16 µg/mL (by protocol) | actives 0.25% (n = 86,000);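 active means mean growth activity at or below -80% and every replicate also at or below -80%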;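 further: 0% = DMSO wells and -100% = levofloxacin 16 µg/mL wells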
# T cruzi growth = T. cruzi proliferation inhibition; AID 624255; T. cruzi beta-gal in NIH3T3, GalScreen luminescence, 90 h; actives 5.9% (n = 77,000); inhibition, % at 8.34 µM;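 active means mean inhibition above about 93%, with at least 55% of replicates each passing it, limit read from the data, passing the limit was not always enough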
# Pf Dd2 inh = blocks growth of Plasmodium falciparum Dd2 parasites | P. falciparum Dd2 growth, SYBR Green, 72 h; hits give low values | activity change, % at 10 µM | actives 2.3% (n = 94,000) | AID 1159554; in the data active means activity change below about -80%
# An asterisk follows results filed as active; . = no result shown; ! = a repeat was not active.
SMILES,C diff HTS,T cruzi growth,Pf Dd2 inh
CC(C)C#Cc1ccc([C@H]2[C@@H](CO)N(C(=O)C3CCC3)[C@H]2C#N)cc1,4,37,26
COCC(=O)N1CCC2(CC1)CN(C(=O)NC1CCCC1)[C@H](CO)c1c2c2ccc(OC)cc2n1C,10,.,14
CC(C)C#Cc1cnc2c(c1)C(=O)N([C@H](C)CO)C[C@@H](C)[C@H](CN(C)C(=O)C1CCC1)O2,9,31,.
Cc1noc(C)c1NC(=O)Nc1ccc2c(c1)C(=O)N([C@H](C)CO)C[C@H](C)[C@H](CN(C)CC1CCCCC1)OCCCC[C@H](C)O2,2,39,-21
C[C@H]1CN([C@@H](C)CO)C(=O)c2cc(C#Cc3cccc(F)c3)cnc2O[C@H]1CN(C)C(=O)c1ccccc1F,9,80,-82*
CCc1cnc(N2[C@@H](C#N)[C@H](c3ccc(-c4cccc(F)c4)cc3)[C@@H]2CO)s1,-37,83,-13
C[C@@H]1CN([C@H](C)CO)C(=O)c2cc(-c3ccncc3)cnc2O[C@@H]1CN(C)C(=O)C1CCC1,.,40,27
Cc1noc(C)c1S(=O)(=O)Nc1ccc2c(c1)C(=O)N([C@H](C)CO)C[C@@H](C)[C@@H](CN(C)Cc1ccc(C(=O)Nc3ccccc3N)cc1)O2,.,105,-75
CC(C)C#Cc1ccc2c(c1)O[C@@H](CN(C)C(=O)Cc1ccccn1)[C@H](C)CN([C@H](C)CO)S2(=O)=O,0,20,-53
C[C@@H]1CN([C@@H](C)CO)C(=O)Cc2cc(NS(=O)(=O)c3ccc(Cl)cc3)ccc2O[C@H]1CN(C)S(=O)(=O)c1ccc(Cl)cc1,17,-53,-85*
Cc1cccc(S(=O)(=O)N2C[C@@H](O)COC[C@@H]3O[C@H](CC(=O)N4CCN(C)CC4)CC[C@H]32)c1,-4,8,13
OC[C@H]1[C@@H](c2ccc(C3=CCCC3)cc2)[C@@H]2CN(CCC(F)(F)F)CCCCN12,-1,34,-76
Cc1noc(C)c1S(=O)(=O)N(C)C[C@H]1OCCCC[C@@H](C)Oc2ccc(NC(=O)CCCCCC(=O)Nc3ccccc3N)cc2C(=O)N([C@@H](C)CO)C[C@@H]1C,-3,33,-81*
C[C@H](CO)N1C[C@H](C)[C@@H](CN(C)C(=O)C2CC2)Oc2cc(-c3ccccc3F)ccc2S1(=O)=O,-16,72,-6
COc1ccccc1-c1ccc2c(c1)O[C@@H](CN(C)C(C)=O)[C@H](C)CN([C@H](C)CO)S2(=O)=O,3,16,18
C[C@@H]1CN([C@@H](C)CO)C(=O)c2cccc(NC(=O)c3ccc(-c4nccs4)cc3)c2O[C@@H]1CN(C)C(=O)Nc1cccc2ccccc12,5,-100,-86*
O=C(C[C@H]1C[C@@H]2c3cc(NC(=O)c4ccc5c(c4)OCO5)ccc3O[C@@H]2[C@H](CO)O1)NCCN1CCCCC1,-4,-101,8
O=C(C1CCCC1)N1CC(=O)N2[C@H](CO)[C@H](c3ccc(-c4cccnc4)cc3)[C@H]2C1,-6,.,-90*
OC[C@@H]1Nc2ccc(C#Cc3ccc(F)cc3)cc2[C@H]2NCC[C@@H]12,48,.,-89*
CCC(=O)N1C[C@H](C)[C@@H](OC)CN(C)C(=O)c2ccc(NC(=O)Nc3ccccc3)cc2OC[C@H]1C,-8,17,-33
C[C@@H]1CCCCO[C@H](CN(C)C(=O)Nc2ccc(C(F)(F)F)cc2)[C@H](C)CN([C@@H](C)CO)C(=O)c2cc(NS(=O)(=O)c3ccccc3)ccc2O1,5,77,-79
C[C@@H]1CN([C@@H](C)CO)C(=O)c2cc(-c3ccncc3)cnc2O[C@H]1CN(C)C(=O)Cc1cccnc1,6,104*,33
Cc1ccc(S(=O)(=O)Nc2ccc3c(c2)C(=O)N([C@H](C)CO)C[C@@H](C)[C@H](CN(C)C(=O)Nc2cccc4ccccc24)OCCCC[C@@H](C)O3)cc1,-4,83,-67
COc1ccc(S(=O)(=O)N(C)C[C@H]2OCCCC[C@@H](C)Oc3ccc(NC(=O)Nc4cccc5ccccc45)cc3C(=O)N([C@H](C)CO)C[C@H]2C)cc1,4,88,-82*
OC[C@@H]1[C@H](c2ccc(-c3ccccc3F)cc2)[C@@H]2CN(Cc3cccnc3)CCCCN12,2,89,-12
SMILES,C diff HTS,T cruzi growth,Pf Dd2 inh
CO[C@H]1CN(C)C(=O)c2ccc(NS(=O)(=O)c3ccc(F)cc3)cc2OC[C@H](C)NC[C@@H]1C,-3,.,55
Cc1ccccc1S(=O)(=O)N1CCCCN2[C@H](CO)[C@H](c3ccc(-c4ccccc4)cc3)[C@H]2C1,34,66,-82*
C[C@H]1CCCCO[C@H](CN(C)S(=O)(=O)c2ccc(F)cc2)[C@@H](C)CN([C@@H](C)CO)C(=O)c2cc(NC(=O)Cc3ccccc3)ccc2O1,.,91,-89*
CCCN(C)C[C@H]1OCCCC[C@H](C)Oc2ccc(NS(=O)(=O)c3cccs3)cc2C(=O)N([C@@H](C)CO)C[C@H]1C,1,.,-63
COc1ccc(S(=O)(=O)Nc2ccc3c(c2)C(=O)N([C@H](C)CO)C[C@@H](C)[C@@H](CN(C)C(=O)NC2CCCCC2)OCCCC[C@@H](C)O3)cc1,4,76,-86*
N#C[C@H]1[C@@H](c2ccc(C#Cc3cccc(F)c3)cc2)[C@@H](CO)N1C(=O)C1CCOCC1,15,22,3
CCS(=O)(=O)N1CC2(C1)[C@@H](c1ccccc1)[C@H](CO)N2Cc1ccc(F)cc1,-1,.,-83*
O=C(C1CCC1)N1CC(=O)N2[C@H](CO)[C@@H](c3ccc(C#CCc4ccccc4)cc3)[C@@H]2C1,-9,.,-86*
CC(=O)N[C@H]1C=C[C@H](CC(=O)NCc2ccc(Cl)cc2)O[C@H]1CO,3,24,-29
C[C@@H]1CN([C@H](C)CO)C(=O)c2cc(NS(C)(=O)=O)ccc2O[C@@H]1CN(C)S(=O)(=O)c1ccccc1,-2,-15,5
CCC(=O)Nc1ccc2c(c1)C(=O)N(C)C[C@H](OC)[C@@H](C)CN(C(=O)CC)[C@@H](C)CO2,.,8,17
Cc1cccc(S(=O)(=O)N(C)C[C@H]2OCc3ccccc3-c3c(n(C)c4ccccc34)C(=O)N([C@H](C)CO)C[C@H]2C)c1,.,91,-84*
CO[C@H]1CN(C)C(=O)c2cc(NC(=O)Nc3ccc(Cl)c(Cl)c3)ccc2OC[C@H](C)NC[C@H]1C,-99*,-43,-84*
Cc1ccc(S(=O)(=O)N(C)C[C@@H]2Oc3ccc(NS(C)(=O)=O)cc3CC(=O)N([C@@H](C)CO)C[C@@H]2C)cc1,10,49,-66
Cc1ccc(S(=O)(=O)N(C)C[C@@H]2OCCCC[C@@H](C)Oc3ccc(NC(=O)C4CCCCC4)cc3C(=O)N([C@H](C)CO)C[C@@H]2C)cc1,0,11,-89*
CC(C)C#Cc1ccc2c(c1)O[C@@H](CN(C)CC1CCOCC1)[C@@H](C)CN([C@H](C)CO)S2(=O)=O,-2,54,-33
